# Source: PubChem
# ELG1 DNA repair: qHTS screen for small molecules that inhibit ELG1-dependent DNA repair in human embryonic kidney (HEK293T) cells expressing luciferase-tagged ELG1; HEK293T ELG1-luciferase reporter, luminescence, 16 h; DNA damage induced by 5-fluorouridine; Potency, µM (top dose mostly 46.1 µM), without a hit: at the top dose activity change, negative = inhibition, hits mostly inhibitors; actives 2.3% (n = 330,000); AID 504467, 2011; further: potency means the concentration at half of the fitted maximal effect; on the % scale 0 is the no-effect control and ±100 the full control effect; nearly all actives have a fitted effect of over 55% in size
#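 Quantitative HTS, concentration-response format. 2,000 cells/well co-treated with 5-fluorouridine and compound, 16 hr in 5% CO2 at 37 °C; ONE-Glo luminescence read after 30 min.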
# BRCA1 expr up: qHTS Assay to Identify Small Molecule Activators of BRCA1 Expression; actives 1.1% (n = 380,000); Potency, µM (titrated, usually from 46.1 µM), for the others: at the highest dose activation, most hits filed as activators; MCF7-BRCA1-FFLuc reporter, luminescence, 48 h; response scale: scaled: vehicle 0%, 10 µM genistein 100%; AID 624202, 2012; further: potency means the concentration at half of the fitted maximal effect; nearly all actives have a fitted effect of over 80% in size
#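 MCF7-BRCA1-FFLuc, 2000 cells/well; 2 h attach, 37 °C/5% CO2; compound 48 h; luciferase substrate 15 min; luminescence end-point. Norm. to genistein 10 microM max activation and DMSO; concentration-response curves fitted.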
# RORg inh: qHTS for inhibitors of ROR gamma transcriptional activity. actives 5.4% (n = 310,000). Potency, µM (top dose mostly 53.6 µM), for inactives: at the highest dose activity change, negative = inhibition, actives largely listed as inhibitors. Drosophila S2 Gal4-RORgamma UAS-luciferase reporter, 20 h; further: potency means the concentration at half of the fitted maximal effect; on the % scale 0 is the no-effect control and ±100 the full control effect; nearly all actives have a fitted effect of over 60% in size
# Target sequence (P51450 whole entry, looked up, the tested form may be a part): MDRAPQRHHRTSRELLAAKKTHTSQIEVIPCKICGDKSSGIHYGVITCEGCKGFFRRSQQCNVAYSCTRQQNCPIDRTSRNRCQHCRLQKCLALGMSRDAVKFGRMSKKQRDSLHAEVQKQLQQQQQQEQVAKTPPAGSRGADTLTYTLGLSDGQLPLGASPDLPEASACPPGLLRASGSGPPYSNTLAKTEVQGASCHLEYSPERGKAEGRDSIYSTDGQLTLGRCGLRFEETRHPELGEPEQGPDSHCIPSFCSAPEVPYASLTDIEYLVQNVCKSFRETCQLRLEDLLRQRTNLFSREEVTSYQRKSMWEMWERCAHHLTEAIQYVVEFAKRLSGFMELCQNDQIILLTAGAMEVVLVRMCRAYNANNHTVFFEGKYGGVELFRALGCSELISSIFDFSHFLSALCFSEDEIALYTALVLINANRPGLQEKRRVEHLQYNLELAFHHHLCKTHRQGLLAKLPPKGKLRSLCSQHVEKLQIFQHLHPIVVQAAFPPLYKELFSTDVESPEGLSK
#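 Drosophila Schneider cells stably carrying a metallothionein-driven Gal4 DBD–ROR gamma fusion and a UAS-Photinus luciferase reporter were exposed to compound for 1 hr, then induced with copper sulfate (700 uM final) for 20 hr at ambient temperature before luminescence reading.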
# VP16 counter: VP16 counterscreen qHTS for inhibitors of ROR gamma transcriptional activity | Potency, µM (top dose mostly 53.6 µM), without a hit: at the highest dose activity, negative = inhibition, usual class: inhibitors | AID 2546, 2010 | actives 3.5% (n = 310,000) | Drosophila S2 Gal4-VP16 UAS-luciferase, luminescence, 20 h;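 further: Gal4-VP16 expression switched on by copper sulfate through the metallothionein promoter; potency means the concentration at half of the fitted maximal effect; on the % scale 0 is the no-effect control and ±100 the full control effect; nearly all actives have a fitted effect of over 50% in size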
# Giardia killer: Small Molecules that selectively kill Giardia lamblia: qHTS; Giardia lamblia trophozoite viability; activity change, % at 7.66 µM, hits read low; AID 540267, 2011; actives 0.15% (n = 340,000); in the data active means activity change below about -80%; inconclusive means between about -30% and that limit;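 further: parasites exposed to compound for two days anaerobically before the ATP read; on the % scale 0 is the no-effect control and ±100 the full control effect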
#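 Viability, read as ATP luminescence: trophozoites at 100 cells/well, compound added, 48 hrs anaerobic at 37 deg C, then 15-30 min room-temperature development before reading.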
# p53 reactivation: qHTS assay for re-activators of p53 using a Luc reporter; H1299 p53-A138V BP100-luciferase reporter, luminescence, 24 h; Potency, µM (series often up to 92.2 µM), inactives show at the top dose activity change, positive = activation, usual class: activators; actives 0.063% (n = 320,000); AID 504706, 2011; further: potency means the concentration at half of the fitted maximal effect; % of control where 0% means no effect; nearly all actives have a fitted effect of over 45% in size
#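 p53-null H1299 cells stably carrying temperature-sensitive p53-A138V and a BP100-luciferase reporter were pinned with compounds (4-point, 1:5 series) and held 24 hrs at 37 deg C. Luminescence was read 10 min after detection reagent.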
# An asterisk follows results filed as active; ? = inconclusive; . = not tested or not shown; [ ] = another dose, or the depositor's remark. This is a sample that favours compounds with a hit; in the whole collection about 7.6% have one here. Unless noted, the call rests on the fitted dose curve; in most records, active means well fitted curve in the direction sought with a large enough effect; inconclusive means small, poorly fitted or top-dose-only effect, or another doubt; inactive means no such curve, though single readings can be large; an effect the other way counts as inactive or inconclusive.
SMILES,ELG1 DNA repair,BRCA1 expr up,RORg inh,VP16 counter,Giardia killer,p53 reactivation
Cc1ccc(C)c(S(=O)(=O)/N=C(/Nc2ccccc2)c2ccccc2)c1,?,-41.3%,.,.,-3.8,2.1%
CCCn1c(N2CCN(C(=O)/C=C/C(=O)O)CC2)nc2ccccc21,-12.6%,2.2%,-3.8%,1.5%,12.8,3.3%
N#CCCN(C(=O)COC(=O)CCc1ccccc1)c1ccccc1,7.3%,0.0%,11.9%,-9.2%,-7.2,17.0%
CCc1ccc(S(=O)(=O)NC2CC(C)(C)NC(C)(C)C2)cc1,-5.3%,-21.1%,2µM*,-4.3%,22.6,.
CC(C)N(C(=O)CSc1nnc(Cc2csc(Nc3ccccc3)n2)o1)C(C)C,?,-22.4%,-0.2%,-1.0%,-13.0,-5.6%
COc1nn(-c2ccccc2)c(=O)c(Cl)c1Cl,?,-98.4%,?,11.2µM*,0.6,-7.3%
CCCNc1c(N)n(-c2ccccc2)c(=O)[nH]c1=O,12.1%,2.1%,-6.7%,7.5%,-23.7,1.2%
S=C(N/N=C/c1ccccc1Cl)Nc1ccccc1,11.2µM*,5.8%,0.708µM*,0.0%,-24.5,18.9%
CCOC(=O)c1ccc2c(c1)N(Cc1ccccc1C)C(=O)c1ccccc1S2=O (configuration not stated),16.4µM*,-15.9%,-20.5%,22.4µM*,16.3,0.7%
COc1ccc(/C=N/Nc2ccccn2)cc1OC,?,10µM*,?,?,0.4,10.8%
O=C(Nc1cccc(S(=O)(=O)N2CCCCC2)c1)c1ccc(Cl)nc1,20.6µM*,-40.4%,.,.,-6.3,3.8%
COc1cc(NC(=O)c2ccccc2)ccc1NC(=O)c1cc2ccccc2o1,?,-35.8%,2.8%,-0.6%,-19.0,-2.1%
O=C(/C=C/c1ccc(F)cc1)Nc1ccc2[nH]c(=O)[nH]c2c1,10.2%,0.0%,3.4%,-0.7%,-0.6,-1.1%
CCc1ccc2nc(/N=C(\N)NC(=O)c3ccccc3)nc(C)c2c1,-3.0%,-29.8%,-2.2%,5.1%,17.5,1.3%
CCN(CC)S(=O)(=O)c1ccc(N2CCOCC2)c(NC(=O)c2cccc3c(=O)c(C)c(-c4ccccc4)oc23)c1,.,-53.4%,.,.,57.7,.
O=C(c1cncc(Br)c1)N1CCc2ccccc2C1,5.8µM*,-21.6%,-2.4%,2.0%,4.8,-4.5%
O=C(CCCN1C(=O)S/C(=C\C=C\c2ccccc2)C1=O)Nc1ccc(O)cc1,?,-69.1%,0.316µM*,?,-10.3,-4.5%
CC(=O)Nc1ccc(NC(=O)CNS(=O)(=O)c2ccc(C)cc2)cc1,-7.2%,8.1%,10µM*,?,-15.0,6.0%
CCn1c(SCC(=O)NC2CCCCC2)nnc1-c1ccccn1,-8.2%,0.8%,-8.8%,2.7%,-15.4,-4.2%
CCOc1ncccc1C(=O)OCc1c(Cl)cccc1Cl,2.0%,-5.6%,-19.0%,-2.0%,-17.2,-6.1%
CC(NC(=S)Nc1ccc(F)cc1)C(c1cccs1)N1CCOCC1 (configuration not stated),-1.4%,-27.9%,3.98µM*,?,-13.5,0.6%
COc1ccc(OC)c(-n2c(-c3ccc(O)cc3O)n[nH]c2=S)c1,?,-3.9%,?,-21.0%,2.6,-5.0%
CCOC(=O)CCc1ccc(NC(=O)/C=C/c2ccc([N+](=O)[O-])o2)cc1,.,-96.5%,.,.,-22.5,.
COc1ccc(NC(=O)c2ccccc2C)cc1,?,76.3%,-42.2%,-23.6%,-27.1,6.4%
CC1CCN(C(=O)c2cc3ccccc3o2)CC1,?,11.2µM*,?,3.9%,-2.7,?
SMILES,ELG1 DNA repair,BRCA1 expr up,RORg inh,VP16 counter,Giardia killer,p53 reactivation
Cn1c(=O)c2c(nc(NN=C3CCCC3)n2C)n(C)c1=O,10.3%,-1.7%,2.3%,1.2%,26.2,17.6%
Cc1ccc(Sc2c([N+](=O)[O-])c(=O)n(C)c3ccccc23)cc1,4.5%,-31.6%,11.2µM*,7.08µM*,-25.5,.
N/C(=N\S(=O)(=O)c1cccs1)c1ccccc1,-1.1%,0.0%,15.2%,5.2%,-7.4,0.0%
C[C@@]12C(=O)N(Cc3ccccc3)CC(=O)N1[C@H](/C=C/c1ccccc1)[C@@H]1C(=O)N(c3ccccc3)C(=O)[C@@H]12,?,0.0%,21.7%,5.2%,5.6,.
O=S(=O)(c1ccc2ccccc2c1)N1CCC(c2nc(-c3ccncc3)no2)CC1,13µM*,-68.8%,?,?,18.3,-7.5%
Cc1ccc(CNC(=O)NC2CCCCC2)cc1,?,10µM*,30.0%,4.6%,10.5,?
O=c1c2sc(-c3ccccc3)cc2nc2n1CCCCC2,?,?,-3.1%,-15.0%,-6.0,11.0%
COc1ccc(NC(=O)C23CCC(C)(C(=O)O2)C3(C)C)cc1 (configuration not stated),3.8%,-0.4%,4.0%,-8.8%,-5.9,-5.7%
COC1CCN(Cc2cn(Cc3ccccc3)nc2-c2cc3ccccc3o2)CC1,20.6µM*,2.7%,-1.8%,-13.1%,1.7,-6.0%
COC(=O)c1sc(NC(=O)c2oc3ccccc3c2C)nc1C,?,7.08µM*,12.0%,?,34.9,23.9%
CC1=NN(C(=O)c2c(Br)c(C)nn2C)C(O)(C(F)(F)F)C1 (configuration not stated),3.8%,-22.4%,20µM*,?,4.5,1.3%
COc1ccccc1/C=C/C=N/n1c(-c2ccc(Cl)cc2)n[nH]c1=S,?,-79.9%,-27.7%,-9.6%,-6.2,0.1%
O=C(O)CCC/C=C\C[C@@H]1[C@@H](/C=C/[C@@H](O)COc2cccc(Cl)c2)[C@H](O)C[C@@H]1O,1.1%,-7.9%,22.6%,1.4%,-12.9,1.7%
Cc1c(NC(=O)c2ccccc2NC(=O)COc2ccccc2)cccc1C(=O)O,9.1%,1.6%,7.94µM*,12.6µM*,1.1,2.7%
Cc1cccc(-c2nc3cc(NC(=O)C4CCCO4)ccc3o2)c1 (configuration not stated),?,-17.4%,0.282µM*,?,?,?
COc1ccc(/C=N/Nc2ccc([N+](=O)[O-])cc2)cc1O,?,8.91µM*,?,6.8%,-1.3,?
CC12CCC(=O)C=C1CCC1C2C(=O)CC2(C)C1CC[C@]2(O)C(=O)CO (some centres not stated),-13.1%,-1.3%,8.3%,-8.3%,?,3.1%
Cn1nccc1C(=O)OCC(=O)Nc1nc(-c2ccccc2)cs1,?,66.4%,3.1%,-21.1%,6.4,?
